Pf growth 96h = Primary qHTS for delayed death inhibitors of the malarial parasite plastid, 96 hour incubation | P. falciparum luciferase reporter growth, 96 h | Potency, µM (top dose mostly 28.7 µM), inactives show at the highest dose activity change, negative = inhibition, actives largely listed as inhibitors | 6.9% of 320,000 active; also: potency is read from the fitted curve at half-maximal effect; % is scaled to controls: 0 for no effect and ±100 for the full control effect
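Cell-based qHTS: luciferase-tagged P. falciparum in erythrocytes (2% hematocrit, 0.05% parasitemia final) incubated with compounds for 96 hours, 37 C, 5% CO2; luciferase detection reagent then added and luminescence measured.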
CHX counter = Cycloheximide Counterscreen for Small Molecule Inhibitors of Shiga Toxin | 12% of 300,000 active | AID 2314, 2010 | cell reporter, cycloheximide protein synthesis inhibition counterscreen | max response, %; in the data active = max response mostly above about 13%, no sharp cut-off; inactive = mostly below about 14%; also: read at 38.3 µM for the half of the compounds with a filed dose; 0% is about no effect
Pf growth 48h = Primary qHTS for delayed death inhibitors of the malarial parasite plastid, 48 hour incubation; AID 504832, 2011; Potency, µM (titrated, usually from 28.7 µM), for the others: at the highest dose activity change, negative = inhibition, hits mostly inhibitors; 5.9% of 310,000 active; P. falciparum luciferase growth in erythrocytes, 48 h; also: potency is read from the fitted curve at half-maximal effect; % is scaled to controls: 0 for no effect and ±100 for the full control effect
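A one-generation exposure of luciferase-tagged malaria parasites in RPMI 1640/Albumax erythrocyte culture, 37 C and 5% CO2. Inhibition is inferred from decreased luminescence after adding detection reagent.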
Marburg entry inh = qHTS for inhibitors of binding or entry into cells for Marburg Virus | Marburg virus pseudotyped entry inhibition, cell reporter | Potency, µM (series often up to 37.8 µM), without a hit: at the top dose activity change, negative = inhibition, hits mostly inhibitors | 1.8% of 300,000 active; calls by dose curve; tested in HEK293 cells; also: potency is read from the fitted curve at half-maximal effect; % is scaled to controls: 0 for no effect and ±100 for the full control effect
LASV entry inh = qHTS for Inhibitors of binding or entry into cells for Lassa Virus; Lassa virus pseudotype entry inhibition, cell reporter; Potency, µM (doses to about 37.9 µM), inactives show at the top dose activity change, negative = inhibition, hits mostly inhibitors; 1.2% of 300,000 active; calls by dose curve; tested in HEK293 cells; also: potency is read from the fitted curve at half-maximal effect; % is scaled to controls: 0 for no effect and ±100 for the full control effect; nearly all actives have a fitted effect of over 50% in size
Shiga inhibitor = A qHTS for Small Molecule Inhibitors of Shiga Toxin. inhibition, % at 38.7 µM. Vero cells, Shiga toxin protein synthesis inhibition reporter. 9.2% of 290,000 active; in the data active = inhibition mostly above about 28%, no sharp cut-off; inactive = mostly below about 43%; also: 0% is about no effect
Numbers without * were called inactive; [ ] = remark or other dose. In the library only some 19% were active in any assay of this set; here they are far more common. Unless noted, calls follow the shape of the dose curve; as a rule, active = well fitted inhibition curve with a large enough effect; inconclusive = small, poorly fitted or top-dose-only effect, or another doubt; inactive = no such curve, though single readings can be large or run the other way.

For Cc1csc(NC(=O)c2ccc(S(=O)(=O)N(C)c3ccccc3)cc2)n1 the results were Pf growth 96h inconclusive, CHX counter 34*, Pf growth 48h inconclusive, Marburg entry inh inconclusive, LASV entry inh inconclusive and Shiga inhibitor 42*.
For COc1c(Cl)cc(Cl)cc1C(=O)Nc1ccc(NC(=O)c2cccs2)cc1 the results were Pf growth 96h 13µM*, CHX counter 3, Pf growth 48h 9.3µM*, Marburg entry inh inconclusive, LASV entry inh inconclusive and Shiga inhibitor -11.
For Cc1ccc(OCCOCCN2CCCCC2)c([N+](=O)[O-])c1 the results were Pf growth 96h -24%, CHX counter -2, Pf growth 48h inconclusive, Marburg entry inh inconclusive, LASV entry inh 12% and Shiga inhibitor -23.
Cc1ccc(C)c(CNS(=O)(=O)c2c(C)[nH]c(C)c2C(=O)N2CCCC2)c1 was read as Pf growth 96h -25%, CHX counter -8, Pf growth 48h 1%, Marburg entry inh inconclusive, LASV entry inh -3%[46.1 µM] and Shiga inhibitor -16.
O=c1oc2c(CN3CCOCC3)c(O)ccc2c2ccccc12 was read as Pf growth 96h inconclusive, CHX counter 44*, Pf growth 48h inconclusive, Marburg entry inh inconclusive, LASV entry inh 13% and Shiga inhibitor 47.
For COc1ccccc1N1CCN(CCCNC(=O)Nc2ccccc2)CC1 the results were Pf growth 96h inconclusive, CHX counter 3, Pf growth 48h 12µM*, Marburg entry inh inconclusive, LASV entry inh -17% and Shiga inhibitor 14.
CC[n+]1c(C)sc2cc(C)ccc21 was read as Pf growth 96h inconclusive, CHX counter -4, Pf growth 48h inconclusive and Shiga inhibitor -28.
Screening CCN(CC(=O)Nc1c(F)cccc1F)C(=O)CCNS(=O)(=O)c1ccccc1C(F)(F)F returned Pf growth 96h -6%, Pf growth 48h inconclusive, Marburg entry inh inconclusive and LASV entry inh 18%.
For COc1cc(NC(=O)CC(C)n2ccnc2)cc(OC)c1 (stereo not drawn) the results were Pf growth 96h 95%, CHX counter 1, Pf growth 48h 24%, Marburg entry inh 25%[46.1 µM], LASV entry inh 3%[46.1 µM] and Shiga inhibitor -6.
c1ccc(OCc2cc(-c3ccccc3)no2)cc1 was read as Pf growth 96h 383%, CHX counter 53*, Pf growth 48h inactive, Marburg entry inh inconclusive, LASV entry inh 3%[46.1 µM] and Shiga inhibitor 76*.
For COc1ccc(C)cc1S(=O)(=O)N1CCN(C(=O)c2ncoc2-c2ccc(C)cc2)CC1 the results were Pf growth 96h 14%, CHX counter -7, Pf growth 48h 1%, Marburg entry inh 2%[46.1 µM], LASV entry inh inconclusive and Shiga inhibitor -3.
`O=C(Nc1ccc(Cl)c(S(=O)(=O)N2CCCCC2)c1)C1=COCCO1` gave Pf growth 96h inconclusive, Pf growth 48h 10%, Marburg entry inh 10% and LASV entry inh inconclusive.
`COc1ccc(C/C(N)=N/OC(=O)COc2ccccc2C)cc1` gave Pf growth 96h 6%, CHX counter -2, Pf growth 48h -7%, Marburg entry inh 4%, LASV entry inh inconclusive and Shiga inhibitor -7.
Screening Cc1cccc(C(=O)Nc2cccc(OC(=O)c3cccc(C)c3)c2)c1 returned Pf growth 96h 43%, CHX counter 34*, Pf growth 48h 112%, Marburg entry inh -14%, LASV entry inh 16% and Shiga inhibitor 87.
For Cn1ncc2c(Nc3ccc4ccccc4c3)ncnc21 the results were Pf growth 96h inconclusive, CHX counter 33*, Pf growth 48h 136%, Marburg entry inh inconclusive, LASV entry inh 21% and Shiga inhibitor 81*.
Cc1oc2c(C)c3oc(=O)c(CCC(=O)N4C[C@H]5C[C@@H](C4)c4cccc(=O)n4C5)c(C)c3cc2c1C was read as Pf growth 96h 12µM*, CHX counter -1, Pf growth 48h inconclusive and Shiga inhibitor -6.
